Measured values reported in PubChem BioAssay (Tox21).
Inconclusive results are not listed. Calls of active or inactive are those of the source. Unless noted, calls follow the shape of the dose curve; as a rule, active = well fitted curve in the direction sought with a large enough effect in the repeat runs; inconclusive = weak or mixed curves; inactive = no such curve, though single readings can be large; an effect the other way counts as inactive or inconclusive.

Key:
[1] = biological target: Retinoic acid receptor RXR-alpha (Homo sapiens) (UniProt P19793); assay: qHTS assay to identify small molecule agonists of the RXR signaling pathway (AID 1159527; calls by dose curve; also: nearly all actives have a fitted effect of over 35% in size)
Sequence of Retinoic acid receptor RXR-alpha (Homo sapiens) (P19793 whole entry, looked up): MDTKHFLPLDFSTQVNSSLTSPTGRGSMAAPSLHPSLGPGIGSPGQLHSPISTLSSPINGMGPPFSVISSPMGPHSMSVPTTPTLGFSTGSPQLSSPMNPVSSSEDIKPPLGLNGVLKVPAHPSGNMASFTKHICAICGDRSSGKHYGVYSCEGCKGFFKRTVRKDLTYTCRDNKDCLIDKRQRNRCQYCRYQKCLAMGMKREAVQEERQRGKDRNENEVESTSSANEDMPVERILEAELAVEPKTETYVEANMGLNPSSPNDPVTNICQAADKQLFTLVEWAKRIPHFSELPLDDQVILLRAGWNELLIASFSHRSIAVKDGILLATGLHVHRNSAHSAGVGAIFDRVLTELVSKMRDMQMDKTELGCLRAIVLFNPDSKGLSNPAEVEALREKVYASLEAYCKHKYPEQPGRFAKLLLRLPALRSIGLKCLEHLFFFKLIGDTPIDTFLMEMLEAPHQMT
Procedure, shortened: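 qHTS of the Tox21 10K library in GeneBLAzer RXR-alpha HEK 293T cells carrying a beta-lactamase reporter […]; 16 hr treatment, 9-cis retinoic acid as agonist control, FRET read-out.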

[2] = qHTS assay to identify small molecule agonists of the RXR signaling pathway - cell viability counter screen (AID 1159529); also: nearly all actives have a fitted effect of over 50% in size
Procedure, shortened: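 Cell viability is measured by CellTiter-Glo luminescence, 30 min at room temperature, in wells already read for beta-lactamase. Engineered HEK 293T cells (RXR-alpha-UAS-bla) are dosed 16 hr at 37 C. Tetraoctyl ammonium bromide serves as positive control.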

[3] = qHTS assay to identify small molecule antagonists of the retinoid acid receptor (RAR) signaling pathway - cell viability counter screen (AID 1159551); also: nearly all actives have a fitted effect of over 35% in size
Procedure, shortened: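 In this counter screen, the RARE-luciferase line C3RL4 was exposed for 6 h at 37 C and 5% CO2 to compounds with retinol at 1 uM final. Cellular ATP, read by luminescence, served as the viability measure.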

[4] = qHTS assay to identify small molecule agonists of the retinoic acid receptor (RAR) signaling pathway (AID 1159553); settings: C3RL4 RARE luciferase reporter, agonist, 6 h; activation: at 73.3 µM (top of the series) unless noted
Procedure, shortened: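 In this cell-based screen, 1,000 C3RL4 cells per well were cultured overnight, dosed with test chemicals in DMSO for 6 hr, and assessed for RARE luciferase luminescence.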

[5] = qHTS assay to identify small molecule antagonists of the estrogen related receptor (ERR) signaling pathway from Tox21 library - cell viability counter screen (AID 1224834); also: nearly all actives have a fitted effect of over 30% in size
Procedure, shortened: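 Counter screen run in ERR cells (2,000 cells/well): cells pre-incubated 6 h, then treated with compounds for 17.5 h at 37 C. Fluorescence was read 30 min after CellTiter-Fluor addition.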

[6] = biological target: Luciferin 4-monooxygenase (Photinus pyralis) (UniProt P08659); assay: qHTS assay to identify small molecule inhibitors of firefly luciferase (AID 1224835); also: nearly all actives have a fitted effect of over 25% in size
Sequence of Luciferin 4-monooxygenase (Photinus pyralis) (P08659 whole entry, looked up): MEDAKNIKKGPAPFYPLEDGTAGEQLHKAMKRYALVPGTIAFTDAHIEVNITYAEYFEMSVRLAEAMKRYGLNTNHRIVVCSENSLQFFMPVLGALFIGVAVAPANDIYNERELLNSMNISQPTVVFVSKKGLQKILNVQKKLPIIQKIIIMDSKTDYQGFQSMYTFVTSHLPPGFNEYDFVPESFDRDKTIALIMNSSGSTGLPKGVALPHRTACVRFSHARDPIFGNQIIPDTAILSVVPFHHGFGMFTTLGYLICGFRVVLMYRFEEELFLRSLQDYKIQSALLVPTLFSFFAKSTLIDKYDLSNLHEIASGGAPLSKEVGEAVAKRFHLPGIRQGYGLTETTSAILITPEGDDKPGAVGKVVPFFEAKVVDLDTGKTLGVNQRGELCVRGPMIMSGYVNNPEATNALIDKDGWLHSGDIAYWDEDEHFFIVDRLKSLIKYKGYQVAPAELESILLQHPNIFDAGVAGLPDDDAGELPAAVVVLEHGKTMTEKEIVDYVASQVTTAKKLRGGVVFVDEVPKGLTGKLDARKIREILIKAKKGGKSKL
Procedure, shortened: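 Inhibition of purified Photinus luciferase is measured by luminescence. Substrate levels (D-luciferin, ATP) sit at their KM values. Each compound is tested in a concentration series.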

[7] = qHTS assay to identify small molecule agonists of the constitutive androstane receptor (CAR) signaling pathway - cell viability counter screen (AID 1224836); also: nearly all actives have a fitted effect of over 45% in size
Procedure, shortened: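 Counter screen multiplexed with the CAR reporter readout: HepG2 cells co-transfected with hCAR and the CYP2B6-2.2kb construct receive a 15-concentration compound series and 0.75 uM PK11195 (final), then CellTiter-Fluor fluorescence is read after 23 h.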

[8] = qHTS assay to identify small molecule antagonists of the constitutive androstane receptor (CAR) signaling pathway - cell viability counter screen (AID 1224837); also: nearly all actives have a fitted effect of over 45% in size
Procedure, shortened: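 CITCO at 50 nM final was added alongside compounds (15 concentrations) to double-stable hCAR/CYP2B6-2.2kb HepG2 cells. Following 23 hr at 37 C, cell viability was quantified by CellTiter-Fluor fluorescence intensity.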

[9] = biological target: Nuclear receptor subfamily 1 group I member 3 (Homo sapiens) (UniProt Q14994); assay: qHTS assay to identify small molecule antagonists of the constitutive androstane receptor (CAR) signaling pathway (AID 1224838); also: nearly all actives have a fitted effect of over 40% in size
Sequence of Nuclear receptor subfamily 1 group I member 3 (Homo sapiens) (Q14994 whole entry, looked up): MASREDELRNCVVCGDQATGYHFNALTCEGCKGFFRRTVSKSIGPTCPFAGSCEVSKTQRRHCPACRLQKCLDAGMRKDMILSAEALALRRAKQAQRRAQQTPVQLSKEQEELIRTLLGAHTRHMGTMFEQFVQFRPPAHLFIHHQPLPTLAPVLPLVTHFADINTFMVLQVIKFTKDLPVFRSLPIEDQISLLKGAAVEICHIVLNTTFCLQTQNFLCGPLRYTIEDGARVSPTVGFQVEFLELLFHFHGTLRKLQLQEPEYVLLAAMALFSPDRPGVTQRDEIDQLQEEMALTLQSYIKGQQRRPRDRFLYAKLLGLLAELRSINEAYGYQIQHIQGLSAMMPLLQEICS
Procedure, shortened: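 Inhibition of CITCO-driven (50 nM final) CYP2B6 reporter expression is measured in HepG2 cells stably carrying hCAR. Fifteen compound concentrations are applied for 24 h at 37 C, followed by luciferase luminescence.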

[10] = biological target: Nuclear receptor subfamily 1 group I member 3 (Homo sapiens) (UniProt Q14994); assay: qHTS assay to identify small molecule agonists of the constitutive androstane receptor (CAR) signaling pathway (AID 1224839); also: nearly all actives have a fitted effect of over 15% in size
Procedure, shortened: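 A 15-concentration quantitative screen uses HepG2 cells co-transfected stably with human CAR and CYP2B6-2.2kb reporter. Treatment lasts 24 h with 0.75 uM PK11195 final present; ONE-Glo luminescence is the signal.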

[11] = qHTS assay to identify small molecule antagonists of the estrogen related receptor signaling pathway with the pleiotropic PPARgamma coactivator (PGC) from Tox21 10K library - cell viability counter screen (AID 1224840; active = well fitted cell-killing curve with a large enough effect in the repeat runs, not every such curve was filed as active; also: nearly all actives have a fitted effect of over 40% in size)
Procedure, shortened: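 Readout: fluorescence intensity from CellTiter-Fluor after 30 min at 37 C/5% CO2. Preceded by 17.5 h treatment of PGC/ERR cells with DMSO-dissolved compounds, added 6 h post-seeding.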

[12] = qHTS assay to identify small molecule antagonists of the estrogen related receptor signaling pathway with the pleiotropic PPARgamma coactivator (PGC) from Tox21 10K library (AID 1224841; call rule not given here; also: actives are mostly falling curves and most rising ones were filed inactive; nearly all actives have a fitted effect of over 50% in size)
Procedure, shortened: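 One-Glo luminescence, measured after half an hour at room temperature, quantified reporter output of PGC/ERR cells. These had been plated at 2,000 per well, incubated 6 h, dosed with compounds in DMSO, then kept 18 h at 37 C.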

[13] = biological target: Thyrotropin receptor (Homo sapiens) (UniProt P16473); assay: qHTS assay to identify small molecule agonists of the thyroid stimulating hormone receptor (TSHR) signaling pathway (AID 1224843; calls by dose curve; also: nearly all actives have a fitted effect of over 45% in size)
Sequence of Thyrotropin receptor (Homo sapiens) (P16473 whole entry, looked up): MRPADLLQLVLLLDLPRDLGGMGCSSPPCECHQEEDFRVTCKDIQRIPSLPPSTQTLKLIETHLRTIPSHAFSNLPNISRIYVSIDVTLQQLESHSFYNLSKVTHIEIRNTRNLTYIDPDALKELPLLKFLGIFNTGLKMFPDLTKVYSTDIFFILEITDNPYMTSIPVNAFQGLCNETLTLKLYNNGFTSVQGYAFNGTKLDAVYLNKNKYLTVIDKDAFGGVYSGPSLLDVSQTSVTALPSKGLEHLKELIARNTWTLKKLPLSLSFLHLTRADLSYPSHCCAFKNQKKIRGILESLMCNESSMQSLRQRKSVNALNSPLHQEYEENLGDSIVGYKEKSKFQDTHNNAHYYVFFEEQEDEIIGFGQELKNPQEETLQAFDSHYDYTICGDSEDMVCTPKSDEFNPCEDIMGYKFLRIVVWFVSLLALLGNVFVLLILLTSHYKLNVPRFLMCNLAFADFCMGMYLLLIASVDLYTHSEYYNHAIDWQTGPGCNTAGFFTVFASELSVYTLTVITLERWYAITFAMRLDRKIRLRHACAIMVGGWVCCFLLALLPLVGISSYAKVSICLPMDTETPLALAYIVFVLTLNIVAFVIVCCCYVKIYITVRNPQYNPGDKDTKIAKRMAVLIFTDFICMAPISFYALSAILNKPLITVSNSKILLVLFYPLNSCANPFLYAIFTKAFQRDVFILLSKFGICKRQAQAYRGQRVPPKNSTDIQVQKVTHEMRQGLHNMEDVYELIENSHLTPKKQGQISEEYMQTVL
Procedure, shortened: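 Agonist activity read as cAMP rise via d2/cryptate HTRF competition, 1 h room-temperature detection, in HEK293 cells expressing TSHR. Fifteen-point titrations, each run in triplicate, with a 30 min room-temperature incubation beforehand.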

[14] = qHTS assay to identify small molecule agonists of the hypoxia (HIF-1) signaling pathway - cell viability counter screen (AID 1224844; calls by dose curve; also: nearly all actives have a fitted effect of over 50% in size)
Procedure, shortened: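 In this counter screen, HRE-bla ME-180 cell viability after 17 hrs of compound exposure at 37C was read by CellTiter-Glo luminescence, multiplexed with the beta-lactamase reporter measurement.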

[15] = qHTS assay to identify small molecule agonists of H2AX (AID 1224845; active = well fitted activation curve with a large enough effect in the signal ratio in the repeat runs, not every such curve was filed as active; the % refers to the signal ratio)
Procedure, shortened: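 Phospho-H2AX Ser139 measured by HTRF (ex 320 nm; em 665 and 620 nm) after 24 hr antibody incubation. Compounds, 15 concentrations, 0.76% DMSO, were applied to CHO-K1 cells for 3hr at 37C before lysis.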

[16] = qHTS assay to identify small molecule agonists of the hypoxia (HIF-1) signaling pathway (AID 1224846; active = well fitted activation curve with a large enough effect in the signal ratio in the repeat runs, not every such curve was filed as active; the % refers to the signal ratio)
Procedure, shortened: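 ME-180 HRE-bla reporter cells; compounds in DMSO, 17 h at 37C; read-out beta-lactamase via CCF4-AM FRET.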

[17] = qHTS assay to identify small molecule agonists of H2AX - cell viability counter screen (AID 1224847; calls by dose curve; also: top concentration of the series differs between compounds; nearly all actives have a fitted effect of over 30% in size)
Procedure, shortened: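 We seed wild-type CHO-K1 cells overnight, treat them for 3 hr at 37C with compounds in 15-concentration series, and quantify remaining viability by CellTiter-Glo luminescence.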

[18] = qHTS assay to identify small molecule antagonists of the retinoic acid receptor (RAR) signaling pathway (AID 1159552; also: nearly all actives have a fitted effect of over 50% in size)
Procedure, shortened: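 Quantitative HTS in C3RL4 RARE-luciferase reporter cells. Compounds were added with 1 uM (final) retinol; luminescence was read after 6 hr.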

Measured: Potency

CNC(=O)Oc1ccccc1OC(C)C
not listed: [18]
inactive: all other assays above

c1ccc2c(c1)Oc1ccccc1O2
not listed: [6] | [12] | [15]
inactive: all other assays above

OCCN(CCO)CCO
not listed: [10] | [12]
inactive: all other assays above

CC(C)C1(C)N=C(c2nc3ccccc3cc2C(=O)O)NC1=O (stereo not drawn)
not listed: [13] | [15] | [18]
inactive: all other assays above

CCCN(CCC)N=O
not listed: [6] | [12] | [13]
inactive: all other assays above

c1cc2c3c(cccc3c1)CC2
not listed: [12] | [18]
inactive: all other assays above

C1CC2OC2CC1C1CO1 (stereo not drawn)
not listed: [12]
inactive: all other assays above

Clc1cccc(Cl)c1Cl
not listed: [6]
inactive: all other assays above

Cc1ccc(N)cc1Cl
not listed: [6] | [12] | [13]
inactive: all other assays above
